The campaign covered roughly 2,100 compounds. About 760 (36%) were called active.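 How the source made its calls: active means thallium-flux fluorescence traces judged by eye to show enhanced or reduced glutamate response, manual score 1 or -1, so both directions (some results past the limit were not filed as active); inactive means the rest, including fluorescent or raised-baseline compounds.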 These entries were drawn from the full list.

The experiment can be described thus: thallium influx changes without GIRK channels – cell-based, HEK-293 rmGlu8, no GIRK, thallium flux, counter-screen for GIRK activator project, confirmation (AID 623868).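 Further: extra codes mark interference with 3 for fluorescent and 4 for baseline rise.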 Conditions: thallium flux fluorescence, at 10 µM, actives lie on both sides, codes: 1 enhancer, -1 blocker, 0 none, thallium stimulus containing EC20 glutamate. A general note: The purpose of a counterscreen is to sort out artefacts and off-target activity.
Take `Cc1ccc(NC(=O)COn2nnc3ccc(S(=O)(=O)N(C)C)cc32)cc1F`: the manual score is 0 (inactive).

In the case of `CN(C1CCCCC1)S(=O)(=O)c1ccc(NC(=S)NC(=O)c2cccs2)cc1`, the manual score was 1 (active).

As for `Cc1c(C(=O)NCc2cccnc2)oc2ccc(S(=O)(=O)N3CCC4(CC3)OCCO4)cc12`, the manual score is 0 (inactive).

Turning to `CC(C)Oc1ccccc1C1Nc2ccccc2C(=O)N1c1ccc2c(c1)OCCO2` (configuration not stated), the manual score was 0 (inactive).

As to `Cc1cc(C(=O)CSc2n[nH]c(N)n2)c(C)n1-c1cc(F)ccc1F`, the manual score was 0 (inactive).

As for `C=C(C)CNC(=S)Nc1cccc2cnccc12`, the manual score is 0 (inactive).

`Cc1cc(N2CCOCC2)n2nc(C)c(-c3ccccc3)c2n1`: the manual score was 0 (inactive).

For the molecule `CCOc1ccc2nc(/N=C/c3c(C)[nH]n(-c4ccccc4)c3=O)sc2c1`, the manual score is 1 (active).

As for `Fc1cc(Br)ccc1NC(=S)NCCc1ccccc1`, the manual score was 0 (inactive).

As to `Oc1cccc(Nc2nc(NCC3CCCO3)c3ccccc3n2)c1` (configuration not stated), the manual score was 0 (inactive).

In the case of `Cc1cccc(NC(=S)NNC(=O)c2csc3c2CCCC3)c1`, the manual score was 1 (active).

As to `CC(C)(C)C1CCc2[nH]nc(C(=O)O)c2C1` (configuration not stated), the manual score is -1 (active).

For `Cc1cc(C)n(-c2nnc(C)n2/N=C/c2ccccc2OCc2ccccc2Cl)n1`, the manual score was -1 (active).

Consider `CSc1nc(N2CCOCC2)c2c(c1C#N)CC(C)(C)OC2`, for which the manual score is 0 (inactive).

On to `CN(C)CCNc1nc2c(c(=O)[nH]c(=O)n2C)n1CCCc1ccccc1`, for which the manual score was 0 (inactive).

On to `COc1ccc(CNC(=O)CSCc2ccccc2Cl)cc1`, for which the manual score is -0.5 (inactive).

For the molecule `S=C1Nc2cc(Cl)ccc2Sc2ccccc21`, the manual score is 1 (active).

Regarding `COc1ccc(/C=C/C(=O)c2cc(Br)ccc(=O)c2O)cc1`, the manual score is 1 (active).

Take `O=C(NC(=S)NCC1COc2ccccc2O1)c1ccccc1` (configuration not stated): the manual score was 0 (inactive).

Take `O=C(O)C1C2C=CC3(CN(C4CCCC4)C(=O)C13)O2` (configuration not stated): the manual score was 0 (inactive).

Regarding `CC(Oc1ccc2ccccc2c1)C(=O)NNC(=S)NC(=O)c1ccco1` (configuration not stated), the manual score is 1 (active).

`CCCCCCn1c(=O)[nH]c2nc3cc(N)ccc3nc2c1=O`: the manual score is 3 (inactive).

As for `COC(=O)c1sc(NC(=S)NC(=O)c2cccc(C)c2)nc1C`, the manual score is 1 (active).

As for `C/C(=N\NC(=S)NCCc1ccccc1)c1cccs1`, the manual score was 3 (inactive).

As for `CCOC(=O)CN(C(=O)CSc1nnc(Cc2ccccc2)n1-c1ccc(C)cc1)c1ccccc1`, the manual score is 0 (inactive).

As to `COCCn1c(CN(Cc2ccccc2)Cc2ccccc2)nc2c1c(=O)n(C)c(=O)n2C`, the manual score was 0 (inactive).

Consider `CC(C)CCn1c(SCC#N)nc2c(sc3ccccc32)c1=O`, for which the manual score was 0 (inactive).

Turning to `CCn1c(O)c(N=NC(=O)CNc2cccc(C)c2)c2ccccc21`, the manual score is 1 (active).

Consider `CCC(Sc1ccc2nnc(-c3ccc(F)cc3)n2n1)C(=O)OC` (configuration not stated), for which the manual score is -1 (active).

Take `CCOC(=O)c1[nH]c(C)c(C(=O)NC2CCCCC2)c1C`: the manual score is 0 (inactive).

With `C/C(=N\NC(=S)Nc1cccc(C)c1)c1cccc(N)c1`, the manual score is 1 (active).

In the case of `CC(C)n1cc(NC(=O)c2cc(-c3ccccc3)on2)cn1`, the manual score is 1 (active).

As for `Cc1ccc2cccc(NC(=S)NC(=O)c3ccn(C)n3)c2n1`, the manual score was 0 (inactive).

For the molecule `CCN(CC)C(=S)NC(=O)c1ccc(Cl)cc1Cl`, the manual score is 1 (active).

As for `Cc1ccsc1/C=N/NC(=O)c1sccc1C`, the manual score was 1 (active).

`CCOC(=O)/C(=C/C=C1\Sc2ccccc2N1CC)C(C)=O`: the manual score was 3 (inactive).

Consider `O=C1C(Cl)=C(N2CCOCC2)C(=O)N1c1cccc(Cl)c1`, for which the manual score was 0 (inactive).

Consider `O=C(c1csc2c1CCCC2)N1CCN(c2ccc(F)cc2)CC1`, for which the manual score was 0 (inactive).

`CCOC(=O)C1=C(C)NC2=C(C(=O)C(C(=O)OCC)C(c3cccc(OC)c3)C2)C1c1ccccn1` (configuration not stated): the manual score is -0.5 (inactive).

On to `CC(=O)CN1Cc2ccccc2/C1=N\C(=O)Nc1ccccc1`, for which the manual score is 0 (inactive).

Turning to `CCc1c(C)nc(SCC(=O)N2CCc3ccccc32)[nH]c1=O`, the manual score is 0 (inactive).

Take `O=C(CC(=O)c1ccccc1O)c1ccc(F)cc1`: the manual score is 1 (active).

As for `Fc1ccc2nc(-c3ccccc3)nc(SCc3nnc(-c4ccccc4)o3)c2c1`, the manual score is 1 (active).

`O=C(NC(=S)Nc1ccc(N2CCOCC2)cc1)c1cccc(Cl)c1`: the manual score is 1 (active).

As for `Cn1sc(NC(=O)c2cccc(Cl)c2)nc1=O`, the manual score was -1 (active).

With `CCOC(=O)c1c(-c2ccc(C)o2)csc1NC(=S)NC(=O)N(C)C`, the manual score was 1 (active).

As for `CCCCOc1ccc(C(=O)NNC(=S)NC(=O)CC)cc1`, the manual score is 1 (active).

As to `COc1ccc(S(=O)(=O)N(CC(=O)N2CCN(c3ccccc3)CC2)c2ccccc2)cc1`, the manual score was 0 (inactive).

`COc1ccc(S(=O)(=O)NCCC(=O)NC2CCCCCCC2)cc1`: the manual score is 0 (inactive).

With `O=C1OC2(CCCCC2)OC(=O)C1=CNc1nc2ccccc2s1`, the manual score was 1 (active).

In the case of `Cc1ccc(C)c(N2CCN(C(=O)CCCOc3cc(=O)n(C)c4ccccc34)CC2)c1`, the manual score is 0 (inactive).

With `CC(C)N=c1scc(-c2cccs2)n1/N=C/c1ccc(O)c(O)c1O`, the manual score was 0 (inactive).

On to `CCCOC(=O)c1ccc(NC(=O)c2ccoc2C)cc1`, for which the manual score was 0 (inactive).

`C=C(C)C1CC=C(C)/C(=N/NC(=O)COc2cccc(C)c2)C1` (configuration not stated): the manual score is 0 (inactive).

Consider `CCOc1ccc(-c2nnc(NC(=O)CCCOc3cccc(C)c3)o2)cc1`, for which the manual score is 0 (inactive).

On to `Cc1cc(C)c2c(c1)/C(=N/NC(=S)Nc1ccc(F)cc1)CCC2`, for which the manual score was 0 (inactive).

In the case of `CC1(C)Cc2ccccc2-c2nnc(SCC(=O)Nc3nc4ccccc4s3)n21`, the manual score was 0 (inactive).

For the molecule `COC(=O)C(NC(=O)COc1ccccc1)(Nc1nc2c(s1)CCCC2)C(F)(F)F` (configuration not stated), the manual score was 0 (inactive).

`COc1ccc(CNCCC(c2ccc(F)cc2)c2ccc(OC)cc2)cc1` (configuration not stated): the manual score is 0 (inactive).

As for `CCCCOc1ccccc1C1C(C(=O)OC)=C(C)N(C)C(C)=C1C(=O)OC`, the manual score was 0 (inactive).

For `COc1ccc(C(=O)N2C(=S)NC(=O)/C2=C\c2ccc(C)cc2)cc1`, the manual score is 0.5 (inactive).

For `O=C(N1CCCCC1)N1CCN(C(=O)N(c2ccccc2)c2ccccc2)CC1`, the manual score was 0 (inactive).

Take `COc1cccc(NC(=O)Cn2cc(C#N)c3ccccc32)c1`: the manual score is 0 (inactive).

Turning to `Cc1ccc(NC(=O)c2cc(NC(=O)CCC(=O)O)ccc2N2CCCCC2)cc1`, the manual score is 0 (inactive).

On to `CC(C)(C)C(=O)/C=c1\[nH]c(=O)/c(=C\c2ccc(F)cc2)s1`, for which the manual score is 0.5 (inactive).

In the case of `Cc1cccc(/C=c2\s/c(=C\C(=O)C(C)(C)C)[nH]c2=O)c1`, the manual score is 0 (inactive).

For `CS(=O)(=O)N(CCc1ccccc1)CC(=O)NCc1ccc2c(c1)OCO2`, the manual score was 0 (inactive).

Regarding `CSc1ccccc1C(=O)Nc1cccc(C(C)=O)c1`, the manual score was 0 (inactive).

Turning to `COc1cc(/C=C2\S/C(=N/S(=O)(=O)c3ccc(C)cc3)NC2=O)c([N+](=O)[O-])cc1OC`, the manual score was 0 (inactive).

On to `CC(C)C(=O)NC(=S)N(Cc1ccccc1)Cc1ccccc1`, for which the manual score was 1 (active).

As to `Cc1cccc(N2C(N)=NC(N)=NC23CCCCC3)c1`, the manual score was 0 (inactive).

Turning to `CCCn1c(NCc2ccc(N(C)C)cc2)nc2ccccc21`, the manual score is 0 (inactive).

`COc1cc2cnncc2cc1OC`: the manual score is 0 (inactive).

For `Cc1c(C#N)c2ccccc2n1CC(=O)O`, the manual score is 0 (inactive).

Consider `Cc1ccc(NC(=O)c2ccc(COc3ccc4c(c3)CCC4)cc2)c(C)c1`, for which the manual score was 0 (inactive).

`O=C(N/N=C1/C(=O)c2cccc3cccc1c23)c1ccc(Cl)cc1`: the manual score is 1 (active).

With `CCOc1ccc(-c2nnc(NC(=O)c3ccc(OCC(C)C)c(OC)c3)o2)cc1`, the manual score is 1 (active).

For the molecule `COC(=O)C1=C(C)NC(=O)/C1=C\c1ccco1`, the manual score is 0 (inactive).

Regarding `Cc1c(C)[n+](=O)c2c(n1[O-])CCC2`, the manual score is 0 (inactive).

As to `Cc1oncc1C(=S)Nc1ccccc1`, the manual score was 0 (inactive).

Turning to `CCCCN(CCCC)C(=O)CSc1nnc2n(C)c(=O)c3c4c(sc3n12)CCCC4`, the manual score was -1 (active).

Consider `CC(C)n1c(-c2ccc(C(C)(C)C)cc2)n[nH]c1=S`, for which the manual score is 1 (active).

Regarding `O=C(Nc1nnc(-c2ccc3c(c2)CCCC3)o1)c1ccc(Cl)cc1Cl`, the manual score was 1 (active).

Consider `S=C(Nc1cccc(Cl)c1)Nc1ccccc1Oc1ccccc1`, for which the manual score was 0 (inactive).

In the case of `CCCCn1c(=O)nc2n(-c3ccccc3)c3ccccc3cc-2c1=O`, the manual score was 0 (inactive).

On to `O=C(NC(=S)N1CCN(c2ccc(Cl)cc2[N+](=O)[O-])CC1)c1ccco1`, for which the manual score was 1 (active).

For `CCOc1ccc(-n2c(SC(C)C(=O)OC)nc3c(c2=O)SCC3)cc1` (configuration not stated), the manual score was -1 (active).

In the case of `CC(C)CCNC(=O)C(C)N(C(=O)Cn1nnc(-c2ccc(F)cc2)n1)C1CCCC1` (configuration not stated), the manual score was 0 (inactive).

Regarding `CC(C)(C)C1CCC2(CC1)Nc1cccc3cccc(c13)N2`, the manual score is 0 (inactive).

Consider `Cc1cccc(C)c1NC(=O)C(NC(=O)c1ccccn1)c1ccc([N+](=O)[O-])cc1` (configuration not stated), for which the manual score was 0 (inactive).

Consider `CCC(C)NC(=O)c1ccccc1NC(=O)Nc1ccccc1` (configuration not stated), for which the manual score was 0.5 (inactive).

As to `CC(O)c1nc2ccccc2n1C1CCCCC1` (configuration not stated), the manual score is 0 (inactive).

Turning to `S=c1nn[nH]n1C12CC3CC(CC(C3)C1)C2`, the manual score is 1 (active).

On to `CC1CCc2c(sc(NC(=O)C(=O)NCc3ccco3)c2C#N)C1` (configuration not stated), for which the manual score is 1 (active).

Consider `O=c1c(O)c(-c2cccs2)oc2ccc(Cl)cc12`, for which the manual score is 3 (inactive).

Consider `N=C1/C(=C/c2cccs2)C(=O)N=C2SN=C(SCc3ccccc3)N12`, for which the manual score was 1 (active).

For the molecule `Cc1cccc(S(=O)(=O)Nc2cccc3c2C(=O)c2ccccc2-3)c1`, the manual score was 1 (active).

`OC(c1ccccc1)C1CN(Cc2ccccc2)CCC1(O)c1ccccc1` (configuration not stated): the manual score is 0 (inactive).

For the molecule `COc1ccc(C2=Nn3c(nnc3C3CCCCC3)SC2)cc1OC`, the manual score is -1 (active).

`C=COCCNC(=O)Nc1ccc(Cl)c(Cl)c1`: the manual score is 0 (inactive).

Take `CC1CCCCC1NC(=S)Nc1ccc(SC(F)F)cc1` (configuration not stated): the manual score was 0 (inactive).

On to `CCOn1c(=O)c(-c2cccs2)[n+]([O-])c2ccccc21`, for which the manual score was 3 (inactive).

Turning to `COc1ccc(OCC(=O)NNC(=O)C(=O)Nc2ccc(C)cc2)cc1`, the manual score is 1 (active).

For the molecule `CN(C)CCCN1C(=O)c2oc3ccccc3c(=O)c2C1c1cccs1` (configuration not stated), the manual score is 1 (active).

As to `CN1C(=O)NC(c2ccccc2)C2=C1CN(Cc1ccccc1)C2=O` (configuration not stated), the manual score is 0 (inactive).

Turning to `COC(=O)C(C)Sc1nc2c(c(=O)n(C)c(=O)n2C)n1Cc1cccc(C)c1` (configuration not stated), the manual score was 0 (inactive).

In the case of `CC(=O)c1sc(NC(=O)c2cc(-c3ccccc3)nn2-c2ccccc2)nc1C`, the manual score is 0 (inactive).

The values above are taken from PubChem BioAssay AID623868 (Vanderbilt High Throughput Screening Facility, 2012).
